# Experimental data from paper PMC7862700, “An all-to-all approach to the identification of sequence-specific readers for epigenetic DNA modifications on cytosine”.
# Tests used:
# Assay in all cases: DAPPL (digital affinity profiling via proximity ligation, sequencing); 10 mM Tris-HCl pH 7.5, 50 mM NaCl, 1 mM DTT, 4% glycerol, room temperature, 30 min; GST-TFs on glutathione beads, 16-mer random dsDNA library, 0.1% formaldehyde crosslink after washing; high values mean tight binding
# FEV = target: T1, FEV (Homo sapiens, UniProt Q99581 1-238); settings: protein: recombinant; tags: N-terminal GST; dsDNA, one strand shown
# T1 sequence: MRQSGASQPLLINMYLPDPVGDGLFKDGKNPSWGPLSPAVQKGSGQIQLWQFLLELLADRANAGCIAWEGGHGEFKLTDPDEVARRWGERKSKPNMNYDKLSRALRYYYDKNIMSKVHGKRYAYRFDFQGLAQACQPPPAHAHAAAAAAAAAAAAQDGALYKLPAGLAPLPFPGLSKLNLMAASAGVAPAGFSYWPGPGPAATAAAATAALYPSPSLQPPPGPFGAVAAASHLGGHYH
# In short: (§1)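 The binding signal reported is, for every hexamer, its read frequency for a factor over its read frequency for the tag-only sample. Reads came from pools of yeast-expressed, GST-fused human transcription factors on glutathione beads, barcoded with DNA and mixed with that sample, which were incubated with 200 nmole of a random double-stranded 16-mer DNA library in Tris/NaCl/DTT/glycerol buffer at room temperature for 30 min. After washing, the pools were crosslinked with 0.1% formaldehyde, proximity-ligated with BsaI/T4 ligase for 1 h at 37 °C, PCR-amplified and sequenced on an Illumina NextSeq500.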
# ETV5 = ETV5 (Homo sapiens, UniProt P41161 1-510); settings: protein: recombinant; tags: N-terminal GST; dsDNA, one strand shown
# In short: as §1
# HSF1 = HSF1 (Homo sapiens, UniProt Q00613 1-529); settings: protein: recombinant; tags: N-terminal GST; chain copies: 3; dsDNA, one strand shown
# In short: as §1
# SPIC = target: T2, SPIC (Homo sapiens, UniProt Q8N5J4 1-248); settings: protein: recombinant; tags: N-terminal GST; dsDNA, one strand shown
# T2 sequence: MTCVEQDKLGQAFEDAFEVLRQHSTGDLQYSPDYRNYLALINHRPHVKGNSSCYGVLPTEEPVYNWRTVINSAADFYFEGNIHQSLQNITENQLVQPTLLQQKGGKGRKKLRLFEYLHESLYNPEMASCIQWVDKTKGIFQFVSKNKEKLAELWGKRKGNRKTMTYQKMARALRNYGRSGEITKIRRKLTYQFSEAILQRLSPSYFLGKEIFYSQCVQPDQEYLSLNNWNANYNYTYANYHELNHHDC
# In short: as §1
# ELF4 = ELF4 (Homo sapiens, UniProt Q99607 1-663); settings: protein: recombinant; tags: N-terminal GST; dsDNA, one strand shown
# In short: as §1
# ELK4 = target: T3, ELK4 (Homo sapiens, UniProt P28324-2 1-405); settings: protein: recombinant; tags: N-terminal GST; dsDNA, one strand shown
# T3 sequence: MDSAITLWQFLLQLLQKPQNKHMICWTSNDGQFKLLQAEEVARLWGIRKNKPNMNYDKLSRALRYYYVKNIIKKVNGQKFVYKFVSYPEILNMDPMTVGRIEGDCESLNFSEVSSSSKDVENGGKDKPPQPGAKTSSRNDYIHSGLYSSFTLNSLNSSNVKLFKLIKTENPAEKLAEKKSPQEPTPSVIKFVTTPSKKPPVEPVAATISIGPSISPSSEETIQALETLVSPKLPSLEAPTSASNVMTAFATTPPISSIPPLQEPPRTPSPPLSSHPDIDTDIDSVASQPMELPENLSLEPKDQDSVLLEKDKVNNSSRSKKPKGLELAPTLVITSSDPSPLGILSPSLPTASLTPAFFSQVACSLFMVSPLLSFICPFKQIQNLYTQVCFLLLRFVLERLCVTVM
# In short: as §1
# ETV2 = target: T4, ETV2 (Homo sapiens, UniProt O00321 1-342); settings: protein: recombinant; tags: N-terminal GST; dsDNA, one strand shown
# T4 sequence: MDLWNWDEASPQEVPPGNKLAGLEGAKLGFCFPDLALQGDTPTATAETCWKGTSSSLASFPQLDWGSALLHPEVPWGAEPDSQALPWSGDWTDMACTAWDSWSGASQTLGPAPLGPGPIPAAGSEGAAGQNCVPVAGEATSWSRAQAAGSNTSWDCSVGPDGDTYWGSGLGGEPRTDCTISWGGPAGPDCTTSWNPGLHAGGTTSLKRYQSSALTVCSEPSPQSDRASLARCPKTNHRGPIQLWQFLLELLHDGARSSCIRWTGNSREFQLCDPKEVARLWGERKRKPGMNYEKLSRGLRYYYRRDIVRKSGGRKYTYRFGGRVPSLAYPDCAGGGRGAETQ
# In short: as §1
# ELF3 = target: T5, ELF3 (Homo sapiens, UniProt P78545 1-371); settings: protein: recombinant; tags: N-terminal GST; dsDNA, one strand shown
# T5 sequence: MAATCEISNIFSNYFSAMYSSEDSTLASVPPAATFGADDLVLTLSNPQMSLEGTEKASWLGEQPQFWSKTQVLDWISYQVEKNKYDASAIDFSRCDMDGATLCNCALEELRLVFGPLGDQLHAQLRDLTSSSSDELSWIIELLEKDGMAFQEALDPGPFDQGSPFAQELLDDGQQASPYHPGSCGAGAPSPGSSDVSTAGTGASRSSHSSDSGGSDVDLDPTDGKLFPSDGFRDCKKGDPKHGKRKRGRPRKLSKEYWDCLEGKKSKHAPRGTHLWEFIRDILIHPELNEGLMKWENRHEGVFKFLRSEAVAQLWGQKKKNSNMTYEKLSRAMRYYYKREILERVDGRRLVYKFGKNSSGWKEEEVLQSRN
# In short: as §1
# ETV1 = ETV1 (Homo sapiens, UniProt P50549 1-477); settings: protein: recombinant; tags: N-terminal GST; dsDNA, one strand shown
# In short: as §1
# ERF = target: T6, ERF (Homo sapiens, UniProt P50548 1-548); settings: protein: recombinant; tags: N-terminal GST; dsDNA, one strand shown
# T6 sequence: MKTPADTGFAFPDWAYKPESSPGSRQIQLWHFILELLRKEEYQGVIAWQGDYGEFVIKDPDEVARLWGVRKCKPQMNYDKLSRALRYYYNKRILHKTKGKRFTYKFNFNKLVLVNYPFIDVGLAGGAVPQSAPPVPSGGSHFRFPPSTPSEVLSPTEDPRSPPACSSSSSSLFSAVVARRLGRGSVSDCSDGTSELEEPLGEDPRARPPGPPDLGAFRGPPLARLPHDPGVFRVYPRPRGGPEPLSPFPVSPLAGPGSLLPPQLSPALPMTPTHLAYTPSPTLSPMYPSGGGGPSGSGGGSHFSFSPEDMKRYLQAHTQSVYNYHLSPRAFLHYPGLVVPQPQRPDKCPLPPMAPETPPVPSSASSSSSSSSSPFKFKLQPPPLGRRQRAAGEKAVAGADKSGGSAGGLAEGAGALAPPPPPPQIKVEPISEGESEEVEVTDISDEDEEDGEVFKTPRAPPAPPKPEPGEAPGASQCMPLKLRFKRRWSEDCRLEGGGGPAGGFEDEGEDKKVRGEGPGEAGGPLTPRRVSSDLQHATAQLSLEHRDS
# In short: as §1
# ETV3L = target: T7, ETV3L (Homo sapiens, UniProt Q6ZN32 1-361); settings: protein: recombinant; tags: N-terminal GST; dsDNA, one strand shown
# T7 sequence: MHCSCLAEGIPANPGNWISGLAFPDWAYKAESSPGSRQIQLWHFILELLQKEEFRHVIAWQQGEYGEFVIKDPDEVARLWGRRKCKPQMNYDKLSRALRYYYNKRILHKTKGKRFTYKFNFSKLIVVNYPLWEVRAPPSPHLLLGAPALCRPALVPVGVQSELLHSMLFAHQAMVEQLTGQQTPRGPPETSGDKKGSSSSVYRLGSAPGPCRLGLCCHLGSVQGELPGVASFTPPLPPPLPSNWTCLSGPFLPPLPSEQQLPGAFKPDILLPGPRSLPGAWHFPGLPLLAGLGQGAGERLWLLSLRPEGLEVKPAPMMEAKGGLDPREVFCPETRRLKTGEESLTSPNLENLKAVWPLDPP
# In short: as §1
# ETS2 = target: T8, ETS2 (Homo sapiens, UniProt P15036 1-469); settings: protein: recombinant; tags: N-terminal GST; dsDNA, one strand shown
# T8 sequence: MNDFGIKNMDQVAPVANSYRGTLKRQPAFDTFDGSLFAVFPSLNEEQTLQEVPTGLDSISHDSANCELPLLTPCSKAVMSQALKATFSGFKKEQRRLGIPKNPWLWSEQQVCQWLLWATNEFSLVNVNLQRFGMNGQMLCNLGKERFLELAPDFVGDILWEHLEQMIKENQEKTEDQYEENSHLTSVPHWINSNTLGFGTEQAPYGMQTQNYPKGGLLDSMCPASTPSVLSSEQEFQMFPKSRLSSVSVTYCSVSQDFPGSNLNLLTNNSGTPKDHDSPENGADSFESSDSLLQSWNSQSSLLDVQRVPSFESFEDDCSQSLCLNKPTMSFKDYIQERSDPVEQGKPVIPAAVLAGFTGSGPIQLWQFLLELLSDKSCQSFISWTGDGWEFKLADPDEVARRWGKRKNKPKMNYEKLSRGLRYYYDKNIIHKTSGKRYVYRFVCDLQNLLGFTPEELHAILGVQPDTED
# In short: as §1
# SPDEF = target: T9, SPDEF (Homo sapiens, UniProt O95238 1-335); settings: protein: recombinant; tags: N-terminal GST; dsDNA, one strand shown
# T9 sequence: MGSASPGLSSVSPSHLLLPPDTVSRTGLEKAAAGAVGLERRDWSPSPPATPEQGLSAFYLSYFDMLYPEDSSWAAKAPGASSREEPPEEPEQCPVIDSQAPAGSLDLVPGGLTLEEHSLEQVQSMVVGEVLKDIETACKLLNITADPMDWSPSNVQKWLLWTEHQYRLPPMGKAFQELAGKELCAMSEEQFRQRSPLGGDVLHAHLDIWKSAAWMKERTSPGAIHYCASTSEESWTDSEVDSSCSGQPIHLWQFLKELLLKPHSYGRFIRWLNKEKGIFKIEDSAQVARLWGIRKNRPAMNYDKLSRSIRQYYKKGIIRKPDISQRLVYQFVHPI
# In short: as §1
# ETV7 = target: T10, ETV7 (Homo sapiens, UniProt Q9Y603 1-341); settings: protein: recombinant; tags: N-terminal GST; dsDNA, one strand shown
# T10 sequence: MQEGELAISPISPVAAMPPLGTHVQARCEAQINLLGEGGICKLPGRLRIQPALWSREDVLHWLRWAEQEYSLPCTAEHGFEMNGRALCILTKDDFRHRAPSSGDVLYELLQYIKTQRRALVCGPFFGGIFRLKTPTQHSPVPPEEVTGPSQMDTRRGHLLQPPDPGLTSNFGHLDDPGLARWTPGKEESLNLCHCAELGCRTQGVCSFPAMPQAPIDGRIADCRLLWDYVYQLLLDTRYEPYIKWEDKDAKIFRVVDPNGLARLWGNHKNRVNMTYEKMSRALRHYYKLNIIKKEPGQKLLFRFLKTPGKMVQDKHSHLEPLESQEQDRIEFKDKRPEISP
# In short: as §1
# ELF5 = target: T11, ELF5 (Homo sapiens, UniProt Q9UKW6-2 1-255); settings: protein: recombinant; tags: N-terminal GST; dsDNA, one strand shown
# T11 sequence: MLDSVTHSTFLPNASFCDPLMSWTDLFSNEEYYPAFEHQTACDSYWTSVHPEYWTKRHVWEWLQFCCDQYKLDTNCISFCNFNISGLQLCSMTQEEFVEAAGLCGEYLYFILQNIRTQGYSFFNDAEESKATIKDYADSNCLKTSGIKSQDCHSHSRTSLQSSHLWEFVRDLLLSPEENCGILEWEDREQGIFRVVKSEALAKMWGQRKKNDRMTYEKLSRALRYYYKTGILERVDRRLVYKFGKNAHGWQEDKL
# In short: as §1
# ETV3 = target: T12, ETV3 (Homo sapiens, UniProt P41162-2 1-143); settings: protein: recombinant; tags: N-terminal GST; dsDNA, one strand shown
# T12 sequence: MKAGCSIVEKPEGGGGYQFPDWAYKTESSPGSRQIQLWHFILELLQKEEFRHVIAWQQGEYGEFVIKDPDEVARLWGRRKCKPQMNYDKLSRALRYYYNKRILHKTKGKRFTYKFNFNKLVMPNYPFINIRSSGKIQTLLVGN
# In short: as §1
# ETV6 = ETV6 (Homo sapiens, UniProt P41212 1-452); settings: protein: recombinant; tags: N-terminal GST; dsDNA, one strand shown
# In short: as §1
# Chain of ETV1 (P50549 whole entry): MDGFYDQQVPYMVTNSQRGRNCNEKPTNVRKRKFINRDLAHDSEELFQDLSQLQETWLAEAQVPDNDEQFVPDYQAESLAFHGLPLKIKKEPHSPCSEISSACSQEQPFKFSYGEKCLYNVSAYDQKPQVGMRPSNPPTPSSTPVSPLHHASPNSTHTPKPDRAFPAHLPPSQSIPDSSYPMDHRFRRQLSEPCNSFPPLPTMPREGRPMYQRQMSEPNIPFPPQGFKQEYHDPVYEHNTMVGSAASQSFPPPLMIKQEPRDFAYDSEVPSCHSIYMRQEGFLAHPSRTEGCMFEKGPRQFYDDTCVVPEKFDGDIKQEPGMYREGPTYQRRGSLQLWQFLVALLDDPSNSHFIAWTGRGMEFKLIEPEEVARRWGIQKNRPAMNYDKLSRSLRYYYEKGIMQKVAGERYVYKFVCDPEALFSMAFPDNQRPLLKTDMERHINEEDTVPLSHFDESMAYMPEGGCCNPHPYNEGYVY
# Chain of ETV5 (P41161 whole entry): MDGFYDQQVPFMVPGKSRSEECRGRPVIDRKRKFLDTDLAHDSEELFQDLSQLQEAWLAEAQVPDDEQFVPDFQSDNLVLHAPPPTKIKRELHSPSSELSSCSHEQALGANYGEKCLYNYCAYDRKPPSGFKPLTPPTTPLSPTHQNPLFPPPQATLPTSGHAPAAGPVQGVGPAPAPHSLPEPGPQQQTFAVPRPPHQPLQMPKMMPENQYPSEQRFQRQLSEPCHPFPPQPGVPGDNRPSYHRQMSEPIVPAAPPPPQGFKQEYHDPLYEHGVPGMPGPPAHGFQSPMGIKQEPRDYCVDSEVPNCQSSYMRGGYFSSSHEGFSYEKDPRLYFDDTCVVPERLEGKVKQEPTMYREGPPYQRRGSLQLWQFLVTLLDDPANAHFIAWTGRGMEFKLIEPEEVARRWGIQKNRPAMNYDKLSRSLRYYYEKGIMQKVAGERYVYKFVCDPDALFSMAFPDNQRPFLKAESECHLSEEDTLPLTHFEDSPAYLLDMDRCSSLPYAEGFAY
# Chain of ELF4 (Q99607 whole entry): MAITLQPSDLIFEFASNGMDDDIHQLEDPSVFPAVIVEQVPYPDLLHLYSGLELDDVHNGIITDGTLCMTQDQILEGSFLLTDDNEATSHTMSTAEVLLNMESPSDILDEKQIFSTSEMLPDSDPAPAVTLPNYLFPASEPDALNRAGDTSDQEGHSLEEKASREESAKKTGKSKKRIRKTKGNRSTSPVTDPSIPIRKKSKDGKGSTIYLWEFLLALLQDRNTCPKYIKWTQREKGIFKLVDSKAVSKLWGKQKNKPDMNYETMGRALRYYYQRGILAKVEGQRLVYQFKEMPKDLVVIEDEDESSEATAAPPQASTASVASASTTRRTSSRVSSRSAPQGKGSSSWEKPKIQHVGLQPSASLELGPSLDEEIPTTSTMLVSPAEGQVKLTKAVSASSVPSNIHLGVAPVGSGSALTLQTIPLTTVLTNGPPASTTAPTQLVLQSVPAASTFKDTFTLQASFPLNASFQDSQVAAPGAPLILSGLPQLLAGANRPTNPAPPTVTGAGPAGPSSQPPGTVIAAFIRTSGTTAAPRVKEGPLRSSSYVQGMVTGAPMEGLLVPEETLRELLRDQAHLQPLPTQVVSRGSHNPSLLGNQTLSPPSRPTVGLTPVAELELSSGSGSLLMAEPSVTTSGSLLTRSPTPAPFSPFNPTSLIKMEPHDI
# Chain of HSF1 (Q00613 whole entry): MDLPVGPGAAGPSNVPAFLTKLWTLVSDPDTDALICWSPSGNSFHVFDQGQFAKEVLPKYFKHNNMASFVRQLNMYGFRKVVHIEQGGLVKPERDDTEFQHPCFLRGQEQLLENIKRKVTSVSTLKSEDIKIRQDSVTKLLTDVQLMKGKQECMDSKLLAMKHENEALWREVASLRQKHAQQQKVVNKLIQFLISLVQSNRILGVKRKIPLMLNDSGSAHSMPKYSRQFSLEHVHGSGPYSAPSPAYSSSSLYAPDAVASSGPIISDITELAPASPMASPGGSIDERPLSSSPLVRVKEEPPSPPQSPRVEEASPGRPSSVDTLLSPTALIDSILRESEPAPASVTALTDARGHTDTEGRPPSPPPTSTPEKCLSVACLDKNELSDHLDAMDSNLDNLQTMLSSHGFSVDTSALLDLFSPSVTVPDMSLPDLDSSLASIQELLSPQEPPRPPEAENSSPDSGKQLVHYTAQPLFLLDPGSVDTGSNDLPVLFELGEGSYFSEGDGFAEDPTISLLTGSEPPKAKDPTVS
# Chain of ETV6 (P41212 whole entry): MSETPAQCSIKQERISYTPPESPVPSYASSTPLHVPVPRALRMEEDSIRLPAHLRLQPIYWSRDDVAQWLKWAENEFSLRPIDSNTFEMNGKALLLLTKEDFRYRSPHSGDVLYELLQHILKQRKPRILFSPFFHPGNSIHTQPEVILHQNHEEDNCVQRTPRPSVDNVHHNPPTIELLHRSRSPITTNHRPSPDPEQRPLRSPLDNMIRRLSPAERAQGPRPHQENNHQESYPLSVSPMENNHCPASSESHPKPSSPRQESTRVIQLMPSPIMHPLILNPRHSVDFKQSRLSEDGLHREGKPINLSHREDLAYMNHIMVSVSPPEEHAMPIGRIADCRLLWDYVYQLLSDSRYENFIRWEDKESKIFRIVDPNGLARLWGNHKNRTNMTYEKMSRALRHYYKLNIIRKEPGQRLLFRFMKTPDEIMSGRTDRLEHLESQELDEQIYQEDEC
Sequence,binding signal (FEV),binding signal (ETV5),binding signal (HSF1),binding signal (SPIC),binding signal (ELF4),binding signal (ELK4),binding signal (ETV2),binding signal (ELF3),binding signal (ETV1),binding signal (ERF),binding signal (ETV3L),binding signal (ETS2),binding signal (SPDEF),binding signal (ETV7),binding signal (ELF5),binding signal (ETV3),binding signal (ETV6)
ACGGAA,"1.83 fold enrichment (6-mer frequency, TF over GST control)","1.94 fold enrichment (6-mer frequency, TF over GST control)","1.01 fold enrichment (6-mer frequency, TF over GST control)","1.69 fold enrichment (6-mer frequency, TF over GST control)","1.61 fold enrichment (6-mer frequency, TF over GST control)","1.5 fold enrichment (6-mer frequency, TF over GST control)","1.75 fold enrichment (6-mer frequency, TF over GST control)","1.89 fold enrichment (6-mer frequency, TF over GST control)","1.85 fold enrichment (6-mer frequency, TF over GST control)","1.53 fold enrichment (6-mer frequency, TF over GST control)","1.73 fold enrichment (6-mer frequency, TF over GST control)","1.86 fold enrichment (6-mer frequency, TF over GST control)","1.78 fold enrichment (6-mer frequency, TF over GST control)","1.57 fold enrichment (6-mer frequency, TF over GST control)","2.24 fold enrichment (6-mer frequency, TF over GST control)","1.93 fold enrichment (6-mer frequency, TF over GST control)","2.14 fold enrichment (6-mer frequency, TF over GST control)"
ATGTAC,"1.3 fold enrichment (6-mer frequency, TF over GST control)","1.23 fold enrichment (6-mer frequency, TF over GST control)","1.16 fold enrichment (6-mer frequency, TF over GST control)","1.31 fold enrichment (6-mer frequency, TF over GST control)","1.31 fold enrichment (6-mer frequency, TF over GST control)","1.37 fold enrichment (6-mer frequency, TF over GST control)","1.39 fold enrichment (6-mer frequency, TF over GST control)","1.3 fold enrichment (6-mer frequency, TF over GST control)","1.35 fold enrichment (6-mer frequency, TF over GST control)","1.19 fold enrichment (6-mer frequency, TF over GST control)","1.32 fold enrichment (6-mer frequency, TF over GST control)","1.42 fold enrichment (6-mer frequency, TF over GST control)","1.67 fold enrichment (6-mer frequency, TF over GST control)","1.41 fold enrichment (6-mer frequency, TF over GST control)","1.28 fold enrichment (6-mer frequency, TF over GST control)","1.19 fold enrichment (6-mer frequency, TF over GST control)","1.32 fold enrichment (6-mer frequency, TF over GST control)"
